Reference: the supplement of paper PMC11172423

Test system: Madurella mycetomatis MM55
Test: growth relative to untreated control; higher = less inhibition, active = 20 or less
Conditions: 25 µM
Procedure, shortened: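 Compound at 100 or 25 µM was applied for 7 days at 37 °C to hyphal fragments of M. mycetomatis MM55 or F. senegalensis CBS197.79 in 96-well plates. Fragments were suspended in colourless RPMI 1640 with L-glutamine and MOPS at 68–72% transmission at 660 nm, and viability was read with MTS (2 h, 490 nm) or resazurin (600 nm). Growth is reported as blank-corrected metabolic activity relative to the blank-corrected untreated growth control.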

Structure (SMILES)	growth
CCOc1cc([C@@H](CS(C)(=O)=O)N2C(=O)c3cccc(NC(C)=O)c3C2=O)ccc1OC	98.3% (inactive)
C[C@@H](O[C@H]1OCCN(Cc2n[nH]c(O)n2)[C@H]1c1ccc(F)cc1)c1cc(C(F)(F)F)cc(C(F)(F)F)c1	89.8% (inactive)
CN(C)C[C]1[CH][CH][CH][C]1CNc1ccnc2cc(Cl)ccc12.[CH]1[CH][CH][CH][CH]1.[Fe]	33.7% (inactive)
CCc1ccc2c(c1O)CCN(C)C2Cc1ccccc1Cl (configuration not stated)	21.4% (inactive)
Cc1nn(C2CCS(=O)(=O)C2)c(C)c1C1Nc2ccccc2C(=O)N1Cc1ccc2c(c1)OCO2 (configuration not stated)	82.2% (inactive)
Cc1ccc(NC(=O)c2ccc(CN3CCN(C)CC3)cc2)cc1Nc1nccc(-c2cccnc2)n1	86% (inactive)
Cc1cccc(-c2noc(-c3ccccc3)n2)c1	90.6% (inactive)
CC(C)(C)NC(=O)N[C@H](C(=O)N1C[C@H]2[C@@H]([C@H]1C(=O)NC(CC1CCC1)C(=O)C(N)=O)C2(C)C)C(C)(C)C (some centres not stated)	103% (inactive)
COc1ccc(C(=O)N2CCC3(CC2)C(=O)N(CC(=O)NCC2CCCCC2)CN3c2ccccc2)c(OC)c1	67.1% (inactive)
CC(C)(C)NCc1cc(Nc2ccnc3cc(Cl)ccc23)c2c(c1O)CCCC2	113% (inactive)
O=C(Nc1ncccc1O)c1ccc(N2CCOCC2)nc1	92.8% (inactive)
CCCCCOc1ccc(-c2ccc(-c3ccc(C(=O)N[C@H]4C[C@@H](O)[C@@H](O)NC(=O)[C@@H]5[C@@H](O)[C@@H](C)CN5C(=O)[C@H]([C@@H](C)O)NC(=O)[C@H]([C@H](O)[C@@H](O)c5ccc(O)cc5)NC(=O)[C@@H]5C[C@@H](O)CN5C(=O)[C@H]([C@@H](C)O)NC4=O)cc3)cc2)cc1	92.9% (inactive)
CCC1=C(c2ccc(C)cc2)S(=O)(=O)N=C1N1CCC(C(=O)NCCN2CCCCC2C)CC1 (configuration not stated)	88% (inactive)
CS(=O)(=O)NC1CCN(C(=O)c2ccc(Nc3nccc(-c4cc(Cl)cc(C(F)(F)F)c4)n3)cc2)C1 (configuration not stated)	122% (inactive)
Clc1ccc2c(N3CCN(CCCN4CCN(c5ccnc6cc(Cl)ccc56)CC4)CC3)ccnc2c1	95.9% (inactive)
CCN1CCC(c2cc(C)c3nc(-c4cc5c(C)nc(C)cn5n4)cc(=O)n3c2)CC1	80.2% (inactive)
O=C(Nc1ccc([N+](=O)[O-])cc1Cl)c1cc(Cl)ccc1O	4.63% (active)
FC(F)(F)c1ccnc(Nc2cn3cc(-c4ccc(N5CCOCC5)nc4)ccc3n2)n1	73.7% (inactive)
CN(C)CCCN1c2ccccc2CCc2ccc(Cl)cc21	38.1% (inactive)
NS(=O)(=O)OC[C@@H]1C[C@@H](n2ccc3c(N[C@H]4CCc5ccccc54)ncnc32)C[C@@H]1O	85% (inactive)
CCO[C@@H]1[C@@H](OC)[C@H](C)O[C@@H](O[C@@H]2C[C@H]3CC[C@@H]4[C@@H](C=C5C(=O)[C@H](C)[C@@H](O[C@H]6CC[C@H](N(C)C)[C@@H](C)O6)CCC[C@H](CC)OC(=O)C[C@H]54)[C@@H]3C2)[C@@H]1OC	107% (inactive)
CC[C@H](NC(=O)c1cc2c(F)cccc2[nH]1)c1ccccc1	8.07% (active)
